Nrf2 inh = blocks Nrf2 signaling; A549 ARE-Fluc reporter, luciferase luminescence, 18-24 h; Potency, µM (top dose mostly 46 µM), inactives show top-dose activity change, negative = inhibition, actives largely listed as inhibitors; 2.1% of 360,000 active; also: potency is read from the fitted curve at half-maximal effect; % is scaled to controls: 0 for no effect and ±100 for the full control effect; nearly all actives have a fitted effect of over 60% in size
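Concentration-response testing used A549 ARE_Fluc cells at 5000 cells/well. Following an 18-24 h compound incubation, viability was read by fluorescence (Ex 405/Em 525) and luciferase output by luminescence.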
ALOX12 inh = blocks human arachidonate 12S-lipoxygenase | AID 1671190 | purified 12hLO, xylenol orange hydroperoxide absorbance | 1.1% of 580,000 active | Potency, µM (titrated, usually from 108 µM), for the others: at the highest dose activity change, negative = inhibition, actives largely listed as inhibitors | P18054; also: potency is read from the fitted curve at half-maximal effect; % is scaled to controls: 0 for no effect and ±100 for the full control effect
Target sequence (P18054 whole entry, looked up): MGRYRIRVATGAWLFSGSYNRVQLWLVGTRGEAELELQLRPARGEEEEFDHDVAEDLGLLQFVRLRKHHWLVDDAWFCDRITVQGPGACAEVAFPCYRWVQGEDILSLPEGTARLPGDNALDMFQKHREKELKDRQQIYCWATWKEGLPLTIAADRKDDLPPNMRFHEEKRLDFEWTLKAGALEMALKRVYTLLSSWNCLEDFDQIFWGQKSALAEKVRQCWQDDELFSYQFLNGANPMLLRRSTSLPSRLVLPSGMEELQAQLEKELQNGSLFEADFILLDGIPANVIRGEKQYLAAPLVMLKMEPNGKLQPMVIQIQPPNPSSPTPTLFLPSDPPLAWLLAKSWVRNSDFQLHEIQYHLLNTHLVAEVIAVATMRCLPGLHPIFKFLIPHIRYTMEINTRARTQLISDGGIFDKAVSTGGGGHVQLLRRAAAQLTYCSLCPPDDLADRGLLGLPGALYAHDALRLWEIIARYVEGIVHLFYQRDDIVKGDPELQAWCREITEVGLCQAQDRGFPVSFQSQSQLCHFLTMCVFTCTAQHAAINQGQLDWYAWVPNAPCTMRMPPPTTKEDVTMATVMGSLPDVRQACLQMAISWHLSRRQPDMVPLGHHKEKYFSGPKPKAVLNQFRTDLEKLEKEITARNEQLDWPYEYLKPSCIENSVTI
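Purified human 12hLO at 150 nM in 25 mM Hepes, 0.01% Triton X-100, pH 7.0, preincubated 15 min at room temperature with compound. Reaction started with 40 uM arachidonic acid, 30 min at room temperature. Hydroperoxide measured by Fe-xylenol orange, 573/405 nm absorbance ratio.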
LDHA inh = inhibitors of human lactate dehydrogenase A. P00338. purified LDHA, NADH/diaphorase-resazurin fluorescence; stronger effect = lower value. activity change, % (values are at about 110 or 230 µM). 0.15% of 480,000 active; in the data active = activity change below about -30%; inconclusive = mostly about -25% to -30%;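 also: plate controls were DMSO wells for no effect and wells without enzyme for full effect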
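Remaining NADH was detected by diaphorase (0.133 mg/mL) converting 37 µM resazurin to fluorescent resorufin, read at 0 and 20 minutes. The preceding 5-minute room-temperature reaction used 2 nM LDHA, 0.2 mM sodium pyruvate and 0.06 mM NADH at pH 7.4.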
ERG Ets-DNA blk = blocks human ERG Ets domain binding to DNA; P11308; fluorescence polarization, His-ERG Ets domain / labelled DNA; Potency, µM (highest dose often 76.9 µM), inactives show at the top dose FP activity, negative = inhibition, hits mostly inhibitors; 0.028% of 370,000 active; active = well fitted inhibition curve with a large enough effect in the polarisation, with a control signal flat; inconclusive = small, poorly fitted or top-dose-only effect, or effect the other way, or a change in a side signal; inactive = no such curve, though single readings can be large or run the other way; the % refers to the polarisation;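 also: polarization taken with two DNA probes labelled with fluorescein and Texas red; potency is read from the fitted curve at half-maximal effect; % of control where 0% means no effect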
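His-tagged ERG Ets domain (1 uM in the protein solution; 300mM KCl, 50mM Tris-HCl, 1mM EDTA, 1mM DTT, pH 7.5) received compound, then a probe mix of 5 nM fluorescein-DNA and 100nM Texas-615-DNA. Fluorescence polarization was read for both dyes.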
Nrf2 ARE act = activators of Nrf2 (ARE) signaling; AREc32 ARE-luciferase reporter (MCF7-derived line), luminescence, 24 h; Potency, µM (doses to about 46.1 µM), inactives show at the highest dose activation, hits mostly activators; 0.31% of 410,000 active; AID 624171; also: potency is read from the fitted curve at half-maximal effect; % of control where 0% means no effect; nearly all actives have a fitted effect of over 65% in size
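AREc32 cells carrying an ARE-driven firefly luciferase reporter were seeded at 1000 cells/well in OPTI-MEM with 5% FBS, then exposed to compound for 24 hr at 37 deg C. Luminescence was read with Steady-Glo after 30 min at RT.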
A549 viability = kills or reduces viability of A549 cells in Nrf2 counter-screen | A549 ARE-Fluc cells, CellTiter-Fluor viability, 18-24 h | Potency, µM (doses to about 46 µM), for inactives: at the highest dose activity change, negative = cytotoxicity, hits mostly inhibitors | 0.16% of 390,000 active | AID 504648; also: potency is read from the fitted curve at half-maximal effect; % is scaled to controls: 0 for no effect and ±100 for the full control effect
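A549 ARE-Fluc cells in 5% FBS OPTI-MEM, 5000 cells/well, rested 2 h then exposed to compounds in concentration-response for 18-24 h at 37 °C. Viability by CellTiter-Fluor fluorescence (Ex 405/Em 525) after 30 min; luciferase luminescence (BugLite, 15 min, RT) read afterwards.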
An asterisk follows results filed as active; ! = repeats disagree; [ ] = remark or other dose. Rows were chosen to be rich in hits. Some 2.7% of all compounds tested hit in one or more screens of this group. Unless noted, calls follow the shape of the dose curve; as a rule, active = well fitted curve in the direction sought with a large enough effect; inconclusive = small, poorly fitted or top-dose-only effect, or another doubt; inactive = no such curve, though single readings can be large; an effect the other way counts as inactive or inconclusive.

`CCN(c1ccc(NC(=O)COC(=O)c2ccc3ccccc3n2)cc1)C(C)C` gave Nrf2 inh 9%, ALOX12 inh 5µM*, LDHA inh 3, ERG Ets-DNA blk -6%, Nrf2 ARE act 4% and A549 viability 0%[1.84 µM].
CCOc1ccc(S(=O)(=O)Nc2cccc(OC)c2)c2cccnc12 was read as Nrf2 inh 15µM*, ALOX12 inh -29%, LDHA inh -1, ERG Ets-DNA blk 12%, Nrf2 ARE act 7% and A549 viability -17%.
`CSc1ccc(/C=C/C(=O)c2ccc3c(c2)OCCO3)cc1` gave ALOX12 inh inconclusive and LDHA inh 0.
Screening CCc1ccc(C#CC2=CC(=O)CC(C)(C)C2)cc1 returned ALOX12 inh -4%, LDHA inh 3 and Nrf2 ARE act inconclusive.
Screening O=C(NCC(c1cccnc1)N1CCN(c2ccccc2F)CC1)OCc1ccccc1 (stereo not given) returned Nrf2 inh 21µM*, ALOX12 inh 21%, LDHA inh 0, ERG Ets-DNA blk 0%, Nrf2 ARE act 1% and A549 viability -22%.
O=C1NN(c2ccc(F)cc2)C(=O)/C1=C\C=C\c1ccco1 was read as Nrf2 inh inconclusive, ALOX12 inh 45µM*, LDHA inh -3, ERG Ets-DNA blk 0%, Nrf2 ARE act inconclusive and A549 viability inconclusive.
C=CCNC(=S)NCC=C was read as Nrf2 inh 8%, ALOX12 inh -9%, LDHA inh -9, ERG Ets-DNA blk 7%, Nrf2 ARE act 0% and A549 viability -5%.
`CC(C)(CO)NC(=O)c1ccc(F)cc1` gave ALOX12 inh 3% and LDHA inh 8.
`CCC1C/C(=C\c2cc(OC)c(OC)cc2OC)C(=O)/C(=C/c2cc(OC)c(OC)cc2OC)C1` (stereo not given) gave Nrf2 inh 18µM*, LDHA inh -5, ERG Ets-DNA blk 20%, Nrf2 ARE act -3% and A549 viability inconclusive.
For O=C(Nc1cccc2ccccc12)O[C@@H]1CO[C@H]2[C@@H]1OC[C@@H]2NC(=S)Nc1ccc(Cl)cc1 the results were ALOX12 inh 35µM*.
O=C(NCCN1CCN(C(=O)c2ccc(Cl)c(Cl)c2)CC1)c1ccc(Cl)c(Cl)c1 was read as ALOX12 inh inconclusive and LDHA inh -7.
Cc1cc[n+](Cc2ccc([N+](=O)[O-])cc2)cc1 was read as Nrf2 inh inconclusive, ALOX12 inh 1%, LDHA inh -3, ERG Ets-DNA blk 11%, Nrf2 ARE act 0% and A549 viability -9%.
CC(C)c1ccc(NC(=O)COC(=O)/C=C/c2cccc3cccnc23)cc1 was read as ALOX12 inh 19% and LDHA inh 9.
Screening COCCN1C(=O)c2n[nH]c(-c3ccco3)c2C1c1ccccc1OC (stereo not given) returned ALOX12 inh inconclusive and LDHA inh 1.
Screening CC1=C(C(=O)OC(C)C)C(c2cn(-c3ccccc3)nc2-c2cccs2)NC(=O)N1 (stereo not given) returned Nrf2 inh 18µM*, ALOX12 inh -28%, LDHA inh 2, ERG Ets-DNA blk -3%, Nrf2 ARE act 2% and A549 viability inconclusive.
Screening O=C(Nc1ccc(Cl)cc1)Nc1cccnc1 returned Nrf2 inh 3%, ALOX12 inh -29%, LDHA inh -34*, Nrf2 ARE act 3% and A549 viability -1%.
For Cc1ccc(Cl)cc1N1CCN(c2cccc[n+]2C)CC1 the results were Nrf2 inh 8.2µM*, ALOX12 inh inconclusive, LDHA inh -16, ERG Ets-DNA blk 9%, Nrf2 ARE act -1% and A549 viability 3%.
